Measured values as given in PubChem BioAssay (NCATS).
Values joined by “and” are separate entries in the source; they are usually repeats but may differ in a detail not shown here. Equal values may be shown once. Records with an inconclusive call do not appear. Active and inactive are the calls of the source. Unless noted, calls follow the shape of the dose curve; as a rule, active = well fitted curve in the direction sought with a large enough effect; inconclusive = small, poorly fitted or top-dose-only effect, or another doubt; inactive = no such curve, though single readings can be large; an effect the other way counts as inactive or inconclusive.

Assays:
[1] = molecular target: Lysosomal acid glucosylceramidase (Homo sapiens) (UniProt P04062); experiment: Glucocerebrosidase-p2 (AID 348; in the data active = potency below about 10 µM; also: potency is read from the fitted curve at half-maximal effect); conditions: purified GBA, blue fluorogenic substrate, 40 min
How it was run: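 Compounds titrated from 0.6 nM upwards against 0.2 nM enzyme in pH 5.9 citric acid/KH2PO4, taurocholate, tween-20; blue fluorogenic substrate 80 uM, 40 min room temperature, stopped and read Ex 365/Em 440 for AC50.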

[2] = molecular target: Cytochrome P450 1A2 (Homo sapiens) (UniProt P05177); experiment: p450-cyp1a2 (AID 410; calls by dose curve; also: potency is read from the fitted curve at half-maximal effect); conditions: recombinant CYP1A2, luciferin-ME demethylation, luminescence; series mostly up to 57 µM
How it was run: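 Inhibition was calculated relative to 57 uM furafylline (full inhibition). The reaction used human CYP1A2 at 20nM with Luciferin-ME at its Km, 100uM, driven by an NADPH-regenerating system for 60 min at room temperature.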

[3] = NFAT Signaling Pathway (AID 444; active = well fitted curve in either direction with a large enough effect, not every such curve was filed as active;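 also: carbachol stimulus at about its EC50 of 1 µM final; % is scaled to controls: 0 for no effect and ±100 for the full control effect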); conditions: Jurkat NFAT-bla M1, carbachol, beta-lactamase ratio, 5 h; at 7.69 µM (top of the series) unless noted
How it was run: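 Jurkat cells carrying an NFAT-driven β-lactamase reporter and co-transfected muscarinic M1 receptor were treated with compound plus carbachol (1 uM final, an EC50 level) for 5 h at 37 °C. CCF4 loading followed for 1 h at RT; 460/530 nm ratio gave %activity.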

[4] = Stat Signaling Pathway (AID 446; active = well fitted curve in either direction with a large enough effect, not every such curve was filed as active;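 also: ME-180 cervical cancer cells given 40 pM IL-6 alongside compound; SIE-controlled beta-lactamase reporter measured as 460/530 nm FRET emission ratio; % is scaled to controls: 0 for no effect and ±100 for the full control effect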); conditions: ME-180 SIE beta-lactamase reporter, IL-6 stimulated, 5 h; at 7.69 µM (top of the series) unless noted
How it was run: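 IL-6/STAT signaling read in ME-180 cells via an SIE beta-lactamase reporter. Stimulus was 40 pM IL-6 (its AC50) for 5 hrs, so both activation and inhibition register.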

[5] = molecular target: Glucocorticoid receptor (Homo sapiens) (UniProt P04150); experiment: GR-EFC Redistribution (AID 451; calls by dose curve; also: potency is read from the fitted curve at half-maximal effect); conditions: CHO-K1 GR-EFC translocation, beta-gal luminescence, 2 h
How it was run: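 CHO-K1 cells stably expressing nuclear-localized β-gal enzyme acceptor and GR fused C-terminally to the enzyme donor fragment; ligand-driven nuclear translocation restores β-gal by complementation. Compounds titrated up to 46 uM final, 2 h at 37 °C; luminescence read.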

[6] = molecular target: Mitogen-activated protein kinase 10 (Mus musculus) (UniProt Q61831); experiment: JNK3 AlphaScreen Assay (AID 530; active = well fitted curve in either direction with a large enough effect, not every such curve was filed as active;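 also: kinase came from lysate of stimulated human HepG2 cells; signal reports phosphorylation of biotinylated GST-cJun 1-79 at Ser73 with 10 µM ATP; % is scaled to controls: 0 for no effect and ±100 for the full control effect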); conditions: JNK3 lysate, c-Jun phosphorylation; series mostly up to 57.1 µM
How it was run: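 JNK3 came from HepG2 lysates pre-activated with IL-1beta and TNF-alpha and phosphorylated biotinylated GST-cJun (1-79) at 10 uM ATP, pH 7.6, room temperature. Compounds were titrated. AlphaScreen signal used anti-phospho-cJun (Ser73) antibody.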

[7] = molecular target: 3',5'-cyclic-AMP phosphodiesterase 4B (Homo sapiens) (UniProt Q07343); experiment: qHTS Assay for Inhibitors of PDE-IV (AID 607; active = well fitted activation curve with a large enough effect in the main read-out, with a control signal flat, not every such curve was filed as active; also: % of control where 0% means no effect); conditions: HEK293 ACTOne CNG channel cells, membrane potential fluorescence; series mostly up to 22.9 µM
How it was run: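 Live HEK293 cells with a modified cyclic nucleotide-gated (CNG) channel report intracellular cAMP via membrane-potential dye fluorescence (ex 535/em 590 nm). Endogenous PDE-IV was targeted. Compounds were tested at up to 22.9 uM final; RO 20-1724 100 uM served as control.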

[8] = molecular target: Cytochrome P450 3A4 (Homo sapiens) (UniProt P08684); experiment: qHTS Assay for Inhibitors and Substrates of Cytochrome P450 3A4 (AID 884); conditions: recombinant CYP3A4, Luciferin-PPXE luminescence; series mostly up to 57.1 µM; also: nearly all actives have a fitted effect of over 50% in size; also: potency is read from the fitted curve at half-maximal effect
How it was run: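 20 nM human CYP3A4 with 25 uM Luciferin-PPXE (at KM) in 200 mM KPO4, preincubated 10 min with compound; NADPH regeneration started a 60 min RT reaction. Luciferin detected by luminescence, normalized to 57 uM ketoconazole as full inhibition.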

[9] = molecular target: Cytochrome P450 3A4 (Homo sapiens) (UniProt P08684); experiment: qHTS Assay for Activators of Cytochrome P450 3A4 (AID 885); conditions: recombinant CYP3A4, Luciferin-PPXE luminescence, 60 min; series mostly up to 57.1 µM; also: nearly all actives have a fitted effect of over 65% in size
How it was run: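 Quantitative HTS format: compounds preincubated with 20nM human CYP3A4 and Luciferin-PPXE substrate at KM, reaction started by NADPH regeneration, stopped after 60 min, luciferase luminescence read 20 min later.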

[10] = qHTS Assay for Lipid Storage Modulators (AID 1519; calls by dose curve); conditions: Drosophila S3 cells, BODIPY lipid droplet/cell ratio, laser cytometry, cells loaded with oleic acid
How it was run: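 Cells seeded at 5,000 per well were treated with compounds over a concentration series and loaded with oleic acid (400 uM, as added). Lipid droplet fluorescence (488 nm excitation, 500-530 nm channel) was read by laser-scanning cytometry and normalized to 20 uM Triacsin C.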

[11] = molecular target: Dual specificity protein kinase CLK4 (Homo sapiens) (UniProt Q9HAZ1); experiment: qHTS Assay for Inhibitors of CDC-like Kinase 4 (Kinase-Glo Assay) (AID 1770); conditions: recombinant Clk4, Kinase-Glo ATP depletion luminescence; series mostly up to 66.7 µM; also: potency is read from the fitted curve at half-maximal effect; nearly all actives have a fitted effect of over 65% in size
How it was run: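 Readout: Kinase-Glo luminescence from ATP left after a 4.5 h room-temperature reaction of 25 nM Clk4 with 100 uM RS peptide and 1 uM ATP (final). Buffer: 25 mM Tris pH 7.5, 10 mM MgCl2.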

[12] = molecular target: Dual specificity protein kinase CLK4 (Homo sapiens) (UniProt Q9HAZ1); experiment: qHTS Assay for Inhibitors of CDC-like Kinase 4 (ADP-Glo Assay) (AID 1771); conditions: recombinant CLK4, ADP-Glo luminescence; series mostly up to 80 µM; also: potency is read from the fitted curve at half-maximal effect; nearly all actives have a fitted effect of over 70% in size
How it was run: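 Kinase reaction: Clk4 at 25 nM, RS repeat peptide substrate at 100 uM, ATP at 1 uM, 1 hr, room temperature. Product ADP detected as luciferase signal via ADP-Glo.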

[13] = molecular target: Dual specificity protein kinase CLK4 (Homo sapiens) (UniProt Q9HAZ1); experiment: qHTS Assay for Inhibitors of CDC-like Kinase 4 (ADP-FP Assay) (AID 1795); conditions: Transcreener ADP fluorescence polarization; series mostly up to 50 µM; also: potency is read from the fitted curve at half-maximal effect; nearly all actives have a fitted effect of over 60% in size
How it was run: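 FP readout: Orange Transcreener ADP2 tracer (4 nM) plus ADP antibody, read after 30 min at room temperature. Kinase step: 6.25 nM Clk4, 100 uM RS peptide, 1 uM ATP, pH 7.5, 1 h.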

[14] = molecular target: Ubiquitin carboxyl-terminal hydrolase 1 (Homo sapiens) (UniProt O94782); experiment: Inhibitors of USP1/UAF1: Pilot qHTS (AID 504865); conditions: purified USP1/UAF1, Ub-rhodamine cleavage fluorescence; series mostly up to 54.9 µM;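 also: rhodamine fluorescence freed from ubiquitin-rhodamine substrate followed over time; top concentration of the series differs between compounds; % is scaled to controls: 0 for no effect and ±100 for the full control effect; nearly all actives have a fitted effect of over 35% in size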
How it was run: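 1nM USP1/UAF1 + cpd, 15 min RT; start w/ Ub-Rho 150nM final; kinetic FL 480/540 nm, 6 reads q60 s. Buffer 50mM HEPES pH 7.8, 0.5mM EDTA, 1mM TCEP, 0.01% Tween-20, 0.1 mg/ml BSA.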

[15] = molecular target: Rap guanine nucleotide exchange factor 3 (Homo sapiens) (UniProt O95398); experiment: Confirmatory qHTS for agonist of cAMP-regulated guanine nucleotide exchange factor 3 (EPAC1) (AID 1645881); conditions: EPAC1 Rap1B BODIPY-GDP exchange fluorescence; series mostly up to 154 µM;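 also: EPAC1 catalysed release of BODIPY-GDP from Rap1B seen as fluorescence loss; 100% = effect of cAMP agonist control; nearly all actives have a fitted effect of over 75% in size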
[16] = molecular target: Rap guanine nucleotide exchange factor 4 (Homo sapiens) (UniProt Q8WZA2); experiment: Confirmatory qHTS for agonist of cAMP-regulated guanine nucleotide exchange factor 4 (EPAC2) (AID 1645884); conditions: EPAC2 GEF activity, Rap1B-BODIPY-GDP fluorescence; series mostly up to 154 µM;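 also: nucleotide exchange releases bodipy-GDP from Rap1 and this lowers its fluorescence; % is scaled to controls: 0 for no effect and ±100 for the full control effect; nearly all actives have a fitted effect of over 65% in size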
[17] = AP1 Signaling Pathway (AID 357; active = well fitted curve in either direction with a large enough effect, not every such curve was filed as active; also: % is scaled to controls: 0 for no effect and ±100 for the full control effect); conditions: ME-180 AP-1-bla reporter, EGF-induced, beta-lactamase ratio, 5 h; at 7.69 µM (top of the series) unless noted
How it was run: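 ME-180 cells with beta-lactamase reporter under AP-1 response element, stimulated with EC50 EGF; compounds tested in titration series, 5 h at 37 °C. CCF4 substrate added 2.5 h at room temperature; 460/530 nm emission ratio gave %activity and AC50.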

[18] = molecular target: Glucocorticoid receptor (Homo sapiens) (UniProt P04150); experiment: GR-GFP Redistribution (AID 450;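 active = compounds whose dose series gives a full or clear partial fitted curve of increased nuclear translocation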; also: potency is read from the fitted curve at half-maximal effect); conditions: U2OS GR-GFP nuclear translocation, laser cytometry, 2 h
[19] = Confirmation and Secondary Assay for Modulators of Hemoglobin Beta Chain Splicing at IVS2 654 locus (AID 910); conditions: HeLa EGFP-654 splicing reporter, GFP fluorescence, 48 h; series mostly up to 38.3 µM;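 also: per-well total GFP intensity by laser scanning cytometry after 2-day treatment; % of control where 0% means no effect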
How it was run: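 HeLa cells stably carrying EGFP interrupted by mutant beta-globin IVS2-654 intron (CMV-driven) were treated with compound for 2 days at 37C; corrected splicing was scored as total peak GFP intensity per well (488 nm excitation, 500-520 nm emission).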

[20] = Confirmation and Secondary Assay for Modulators of Hemoglobin Beta Chain Splicing at IVS2 705 locus (AID 930); conditions: HeLa EGFP-705 splicing reporter, GFP fluorescence, 48 h; series mostly up to 38.3 µM;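 also: HeLa cells stably expressing the EGFP-705 splicing reporter; GFP fluorescence per well restored by corrected splicing of the IVS2-705 intron in EGFP; % of control where 0% means no effect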
How it was run: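 Fluorescence gain (488 nm laser, 500-520 nm PMT) reflects restored correct splicing of a mutant IVS2-705 intron inside EGFP in stably transfected HeLa cells after 2-day compound treatment.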

[21] = measured here: cell count channel max response
[22] = measured here: lipid channel max response

Sequence of Ubiquitin carboxyl-terminal hydrolase 1 (Homo sapiens) (O94782 whole entry, looked up): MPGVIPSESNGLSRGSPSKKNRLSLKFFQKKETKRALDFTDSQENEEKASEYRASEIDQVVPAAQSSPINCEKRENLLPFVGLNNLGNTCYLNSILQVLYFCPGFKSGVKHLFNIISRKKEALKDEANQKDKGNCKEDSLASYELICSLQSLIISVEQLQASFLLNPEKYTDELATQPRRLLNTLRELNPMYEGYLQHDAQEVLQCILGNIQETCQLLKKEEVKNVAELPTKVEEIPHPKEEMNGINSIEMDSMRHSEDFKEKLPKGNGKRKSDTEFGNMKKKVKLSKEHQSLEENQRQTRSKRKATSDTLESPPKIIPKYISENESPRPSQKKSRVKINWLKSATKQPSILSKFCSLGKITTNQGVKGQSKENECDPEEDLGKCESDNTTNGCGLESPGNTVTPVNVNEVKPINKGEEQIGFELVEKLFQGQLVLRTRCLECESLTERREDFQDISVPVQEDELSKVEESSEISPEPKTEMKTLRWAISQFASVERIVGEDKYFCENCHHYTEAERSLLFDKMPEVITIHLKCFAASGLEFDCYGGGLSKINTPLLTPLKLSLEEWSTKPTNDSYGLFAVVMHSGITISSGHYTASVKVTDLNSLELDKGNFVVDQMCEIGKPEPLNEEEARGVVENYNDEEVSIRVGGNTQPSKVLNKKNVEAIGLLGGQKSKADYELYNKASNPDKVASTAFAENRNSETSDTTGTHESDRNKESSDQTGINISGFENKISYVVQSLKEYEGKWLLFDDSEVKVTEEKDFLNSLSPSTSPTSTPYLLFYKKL
Sequence of Dual specificity protein kinase CLK4 (Homo sapiens) (Q9HAZ1 whole entry, looked up): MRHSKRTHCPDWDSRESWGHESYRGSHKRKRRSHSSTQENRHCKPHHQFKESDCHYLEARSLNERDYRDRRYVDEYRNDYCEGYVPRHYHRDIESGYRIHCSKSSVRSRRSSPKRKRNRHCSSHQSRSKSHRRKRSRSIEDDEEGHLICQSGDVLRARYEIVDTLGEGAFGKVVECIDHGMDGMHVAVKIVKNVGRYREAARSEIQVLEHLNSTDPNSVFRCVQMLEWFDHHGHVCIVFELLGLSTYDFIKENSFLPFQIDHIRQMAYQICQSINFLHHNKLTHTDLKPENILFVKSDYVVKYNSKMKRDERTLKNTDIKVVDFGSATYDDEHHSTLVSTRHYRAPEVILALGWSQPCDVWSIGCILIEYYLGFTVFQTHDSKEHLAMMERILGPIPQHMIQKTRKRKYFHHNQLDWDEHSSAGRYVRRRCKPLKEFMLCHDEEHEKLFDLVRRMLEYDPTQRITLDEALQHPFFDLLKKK
Sequence of Rap guanine nucleotide exchange factor 4 (Homo sapiens) (Q8WZA2 whole entry, looked up): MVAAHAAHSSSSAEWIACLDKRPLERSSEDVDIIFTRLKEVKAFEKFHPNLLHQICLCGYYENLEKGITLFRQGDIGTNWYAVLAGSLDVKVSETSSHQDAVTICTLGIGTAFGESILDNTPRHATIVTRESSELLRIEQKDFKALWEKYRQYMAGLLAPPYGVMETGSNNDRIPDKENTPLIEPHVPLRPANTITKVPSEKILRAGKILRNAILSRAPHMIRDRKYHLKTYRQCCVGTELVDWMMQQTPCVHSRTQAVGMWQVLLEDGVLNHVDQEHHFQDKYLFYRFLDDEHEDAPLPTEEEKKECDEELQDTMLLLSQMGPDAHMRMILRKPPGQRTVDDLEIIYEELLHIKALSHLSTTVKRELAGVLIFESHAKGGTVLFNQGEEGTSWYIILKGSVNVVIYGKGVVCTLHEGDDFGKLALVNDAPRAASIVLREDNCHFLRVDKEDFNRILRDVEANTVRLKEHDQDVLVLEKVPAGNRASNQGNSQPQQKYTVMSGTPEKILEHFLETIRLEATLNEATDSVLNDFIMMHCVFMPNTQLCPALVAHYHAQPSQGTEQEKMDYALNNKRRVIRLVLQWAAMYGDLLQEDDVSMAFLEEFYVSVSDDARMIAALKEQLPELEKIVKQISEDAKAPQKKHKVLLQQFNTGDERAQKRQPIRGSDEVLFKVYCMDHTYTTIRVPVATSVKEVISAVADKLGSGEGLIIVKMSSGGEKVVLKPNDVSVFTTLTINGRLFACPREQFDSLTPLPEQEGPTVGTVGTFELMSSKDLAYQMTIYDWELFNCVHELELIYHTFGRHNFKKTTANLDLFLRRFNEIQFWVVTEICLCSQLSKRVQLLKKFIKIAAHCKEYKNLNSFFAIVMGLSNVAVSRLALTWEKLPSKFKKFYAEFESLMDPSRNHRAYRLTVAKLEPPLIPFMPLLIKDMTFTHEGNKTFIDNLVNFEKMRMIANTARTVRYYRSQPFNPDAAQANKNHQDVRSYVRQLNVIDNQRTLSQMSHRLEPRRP
Sequence of Cytochrome P450 3A4 (Homo sapiens) (P08684 whole entry, looked up): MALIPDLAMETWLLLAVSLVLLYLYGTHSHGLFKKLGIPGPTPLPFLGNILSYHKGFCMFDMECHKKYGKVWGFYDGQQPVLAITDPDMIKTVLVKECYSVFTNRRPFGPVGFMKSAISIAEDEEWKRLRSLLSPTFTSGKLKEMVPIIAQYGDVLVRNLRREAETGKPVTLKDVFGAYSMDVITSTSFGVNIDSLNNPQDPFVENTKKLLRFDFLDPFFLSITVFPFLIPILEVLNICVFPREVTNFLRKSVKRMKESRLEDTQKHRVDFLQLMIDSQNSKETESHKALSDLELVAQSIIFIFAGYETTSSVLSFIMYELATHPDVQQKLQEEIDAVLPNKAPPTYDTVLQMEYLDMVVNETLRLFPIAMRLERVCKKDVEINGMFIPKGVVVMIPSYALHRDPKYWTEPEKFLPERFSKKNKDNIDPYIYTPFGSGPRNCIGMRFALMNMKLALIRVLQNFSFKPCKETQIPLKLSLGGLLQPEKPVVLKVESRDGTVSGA
Sequence of Rap guanine nucleotide exchange factor 3 (Homo sapiens) (O95398 whole entry, looked up): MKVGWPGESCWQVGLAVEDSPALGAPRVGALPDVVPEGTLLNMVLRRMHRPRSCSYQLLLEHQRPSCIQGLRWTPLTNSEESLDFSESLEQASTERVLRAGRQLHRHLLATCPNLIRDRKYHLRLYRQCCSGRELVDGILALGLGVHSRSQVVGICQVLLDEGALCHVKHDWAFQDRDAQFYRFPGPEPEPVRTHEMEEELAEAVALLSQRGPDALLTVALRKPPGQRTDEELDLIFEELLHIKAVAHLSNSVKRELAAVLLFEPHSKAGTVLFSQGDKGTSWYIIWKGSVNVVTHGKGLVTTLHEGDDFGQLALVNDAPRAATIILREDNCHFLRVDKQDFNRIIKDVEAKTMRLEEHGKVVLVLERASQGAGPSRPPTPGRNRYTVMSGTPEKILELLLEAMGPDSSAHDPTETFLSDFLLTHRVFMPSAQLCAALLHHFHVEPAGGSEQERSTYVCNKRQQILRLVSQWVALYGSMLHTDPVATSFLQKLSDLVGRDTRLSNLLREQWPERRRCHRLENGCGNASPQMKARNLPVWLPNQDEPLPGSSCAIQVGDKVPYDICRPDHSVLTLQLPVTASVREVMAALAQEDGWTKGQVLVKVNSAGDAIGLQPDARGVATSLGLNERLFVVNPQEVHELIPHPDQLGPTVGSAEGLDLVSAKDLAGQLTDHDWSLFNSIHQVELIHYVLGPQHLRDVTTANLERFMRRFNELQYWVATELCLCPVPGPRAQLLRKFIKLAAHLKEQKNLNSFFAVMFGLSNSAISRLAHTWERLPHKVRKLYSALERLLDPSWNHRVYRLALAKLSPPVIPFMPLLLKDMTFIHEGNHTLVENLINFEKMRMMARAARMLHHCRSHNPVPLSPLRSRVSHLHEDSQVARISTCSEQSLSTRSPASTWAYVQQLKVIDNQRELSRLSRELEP
Sequence of Glucocorticoid receptor (Homo sapiens) (P04150 whole entry, looked up, the tested form may be a part): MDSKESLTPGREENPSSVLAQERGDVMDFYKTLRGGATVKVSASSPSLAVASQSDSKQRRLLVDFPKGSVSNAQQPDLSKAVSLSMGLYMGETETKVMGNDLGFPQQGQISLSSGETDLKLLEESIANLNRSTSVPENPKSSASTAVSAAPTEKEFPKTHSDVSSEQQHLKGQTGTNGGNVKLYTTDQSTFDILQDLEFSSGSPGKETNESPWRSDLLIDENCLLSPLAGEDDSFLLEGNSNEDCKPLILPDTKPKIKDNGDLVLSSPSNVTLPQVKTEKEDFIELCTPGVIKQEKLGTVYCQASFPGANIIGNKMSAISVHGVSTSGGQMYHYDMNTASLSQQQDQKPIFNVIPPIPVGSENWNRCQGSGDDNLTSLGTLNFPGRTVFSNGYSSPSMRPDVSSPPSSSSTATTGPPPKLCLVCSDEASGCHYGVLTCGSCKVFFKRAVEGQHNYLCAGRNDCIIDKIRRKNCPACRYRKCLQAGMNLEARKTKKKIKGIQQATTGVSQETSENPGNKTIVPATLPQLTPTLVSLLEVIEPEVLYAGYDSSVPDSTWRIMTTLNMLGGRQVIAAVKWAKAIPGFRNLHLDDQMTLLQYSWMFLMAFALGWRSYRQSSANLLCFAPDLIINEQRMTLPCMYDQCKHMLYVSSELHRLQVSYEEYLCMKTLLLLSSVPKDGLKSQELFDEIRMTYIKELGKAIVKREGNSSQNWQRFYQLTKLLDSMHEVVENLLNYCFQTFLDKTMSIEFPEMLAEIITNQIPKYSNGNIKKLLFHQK
Sequence of Cytochrome P450 1A2 (Homo sapiens) (P05177 whole entry, looked up): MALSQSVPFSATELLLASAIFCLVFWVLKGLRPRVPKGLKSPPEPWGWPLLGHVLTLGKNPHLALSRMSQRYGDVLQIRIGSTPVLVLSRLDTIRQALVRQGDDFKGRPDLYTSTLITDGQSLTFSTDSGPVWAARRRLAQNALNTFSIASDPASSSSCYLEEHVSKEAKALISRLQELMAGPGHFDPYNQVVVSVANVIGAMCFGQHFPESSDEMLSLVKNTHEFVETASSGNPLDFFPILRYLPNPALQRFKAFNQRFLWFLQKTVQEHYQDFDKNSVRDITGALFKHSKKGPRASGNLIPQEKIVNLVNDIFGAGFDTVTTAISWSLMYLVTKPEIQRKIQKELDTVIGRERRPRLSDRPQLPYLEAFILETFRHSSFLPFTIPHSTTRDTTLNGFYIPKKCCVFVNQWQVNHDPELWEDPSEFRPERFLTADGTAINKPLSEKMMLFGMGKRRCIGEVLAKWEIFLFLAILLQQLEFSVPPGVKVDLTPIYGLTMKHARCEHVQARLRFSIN

COc1ccc2[nH]cc(CCNc3ncnc4ccc(-c5ccc6c(c5)OCO6)cc34)c2c1
active: Potency [2] 0.631 µM | Potency [8] 2 µM | Potency [11] 0.316 µM | Potency [12] 0.282 µM | Potency [13] 0.0708 µM
-5.39%: max response [10, 22]
-4.39%: max response [10, 21]
inactive: Potency [1] > 11.4 µM | activity change, negative = inhibition [3] -23.8% | activity, negative = inhibition [4] -24.8% | Potency [5] > 46 µM | Potency [6] | Potency [7] | Potency [9] | activity change, negative = inhibition ([10]; at 57.5 µM (top of the series)) 2.76% | Potency [14] | Potency [15] | Potency [16]

CC(C)CN1CCCC2(CCN(C(=O)c3ccco3)CC2)C1
inactive: activity change, negative = inhibition [17] -0.809% | activity, negative = inhibition [4] 2.64% | Potency [5] > 46 µM | Potency [6] | Potency [7] | Potency [9]

CC(=O)Oc1ccccc1C(=O)Oc1ccccc1C(=O)O
active: Potency [2] 12.6 µM
-5.13% and 0.698%: max response [10, 22]
-2.66% and 0.474%: max response [10, 21]
inactive: activity change, negative = inhibition [17] 6.88% [at 17.2 µM] | activity change, negative = inhibition [3] 3.91% [at 17.2 µM] | activity, negative = inhibition [4] 8.87% [at 17.2 µM] | Potency [18] > 20.6 µM | Potency [5] > 20.6 µM | Potency [6] | Potency [8] | Potency [19] | outcome [20] | activity change, negative = inhibition ([10]; at 25.7 µM (top of the series)) -1.86% | activity change, negative = inhibition ([10]; at 57.5 µM (top of the series)) -0.43% | Potency [14]

NC(Cc1ccc(O)c(O)c1)C(=O)O (stereo not drawn)
inactive: Potency [8] | activity change, negative = inhibition ([10]; at 57.5 µM (top of the series)) 11.6% | Potency [15] | Potency [16]
4.16%: max response [10, 21]
20.4%: max response [10, 22]

COc1ccc2c(c1)OC/C(=C/c1ccc(O)c(O)c1)C2=O
0.529%: max response [10, 21]
active: Potency [8] 31.6 µM
11.7%: max response [10, 22]
inactive: Potency [9] | Potency [19] | outcome [20] | activity change, negative = inhibition ([10]; at 57.5 µM (top of the series)) 9.34% | Potency [14] | Potency [15] | Potency [16]

O=c1c(O)c(-c2ccc(O)c(O)c2)oc2c(OC3OC(CO)C(O)C(O)C3O)c(O)cc(O)c12 (stereo not drawn)
7.27%: max response [10, 22]
inactive: Potency [9] | outcome [20] | activity change, negative = inhibition ([10]; at 57.5 µM (top of the series)) 0.918% | Potency [14] | Potency [15] | Potency [16]
-2.75%: max response [10, 21]

Cc1ccccc1-c1ccc2ncnc(N(C)Cc3ccco3)c2c1
20.6%: max response [10, 21]
active: Potency [11] 14.1 µM | Potency [12] 14.1 µM | Potency [13] 12.6 µM
23.2%: max response [10, 22]
inactive: Potency [1] > 11.4 µM | activity change, negative = inhibition [17] -8.93% | activity change, negative = inhibition [3] -28.4% | activity, negative = inhibition [4] -13.4% | Potency [18] > 46 µM | Potency [5] > 46 µM | Potency [6] | activity change, negative = inhibition ([10]; at 57.5 µM (top of the series)) 2.17% | Potency [14] | Potency [15] | Potency [16]

COc1c(-c2ccc(O)c(O)c2)oc2cc(O)cc(O)c2c1=O
-16.5%: max response [10, 21]
-17.7%: max response [10, 22]
inactive: Potency [18] > 46 µM | Potency [5] > 46 µM | Potency [7] | Potency [8] | activity change, negative = inhibition ([10]; at 57.5 µM (top of the series)) 0.206% | Potency [15] | Potency [16]
